Measured values from PubChem BioAssay AID588790 (National Center for Advancing Translational Sciences (NCATS), 2011).
Hit rate of the full screen: of about 1,200 compounds, about 85 (7%) were called active. The sample as a whole holds a higher share of actives than the screen did. A number with no mark means an inactive call. The call rests on the fitted dose curve.

The compounds below were run against Beta-2 adrenergic receptor (Homo sapiens) (UniProt P07550) (assay: qHTS assay of beta-arrestin-biased ligands of beta2-adrenergic receptor: Hit Validation with GloSensor). Conditions: W9-Glo22F cells, GloSensor cAMP luminescence, beta2AR agonism; activation: at 46.1 µM (top of the series).
Description: The concept of biased agonism is an emerging concept of molecular pharmacology which proposes that seven transmembrane receptors (7TMRs) or G protein-coupled receptors (GPCRs), exist in multiple signaling conformations and complexes and that ligands (either agonists or antagonists) can induce signaling biased responses for distinct signal transduction cascades.
Furthermore, accumulating evidence over the last decade has drawn attention to a novel function of beta-arrestins as signal transducers that scaffold various signaling molecules upon activation of 7TMRs. […] This beta-arrestin-biased signaling presumably leads to distinct physiological outcomes from those by G protein activation.
Additionally, the active receptor conformations which […] on this beta-arrestin signaling are likely different from those activating G protein signaling
The goal of this screening project is to discover and optimize novel beta-arrestin-biased ligands for beta2-AR signaling. A luminescent cell-based assay for beta2-AR-mediated agonism, known as the Tango assay, has been validated in which ligand binding of a recombinant beta2-AR and subsequent recruitment of a recombinant beta-arrestin lead to the release of the transcriptional activator tTA, which upregulates transcription of a tTA-responsive luciferase gene. […] After compounds were identified in this primary screen, they were tested in a counter screen that used luminescence as measure through the GloSensor reagent.
NIH Molecular Libraries Probe Production Network [MLPCN]
NIH Chemical Genomics Center [NCGC]
PI: Bryan Roth (UNC) and Bob Lefkowitz (Duke)
2 uL of W9-Glo22F cells are dispensed into a white 1536-well plate. They are incubated overnight at 37 deg C at 5% CO2. 23 nL of compounds and controls are pinned into the wells. Then 2 uL of GloSensor is added and the plate is incubated for 10 min at room temperature.The plates are then read on the ViewLux for luminescence.
Potency means the concentration at half of the fitted maximal effect.
Wherever activation is given: 0% is about no effect.

Sequence of Beta-2 adrenergic receptor (Homo sapiens) (P07550 whole entry, looked up): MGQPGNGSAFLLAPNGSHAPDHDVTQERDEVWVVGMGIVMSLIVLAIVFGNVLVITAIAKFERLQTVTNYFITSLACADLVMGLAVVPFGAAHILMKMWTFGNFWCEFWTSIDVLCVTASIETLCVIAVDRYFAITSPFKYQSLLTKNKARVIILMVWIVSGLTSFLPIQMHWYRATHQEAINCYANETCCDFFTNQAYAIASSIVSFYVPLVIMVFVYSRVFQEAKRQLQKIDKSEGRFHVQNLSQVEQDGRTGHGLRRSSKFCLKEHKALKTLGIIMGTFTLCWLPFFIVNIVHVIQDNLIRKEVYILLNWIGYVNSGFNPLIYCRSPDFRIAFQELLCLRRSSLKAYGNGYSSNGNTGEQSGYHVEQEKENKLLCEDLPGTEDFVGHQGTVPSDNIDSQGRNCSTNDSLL

SMILES	activation	Potency
CCn1c(SCC(=O)N/N=C/C=C\c2ccco2)nc2ccccc21	0%	
C/C(CCC1CC(C)(C)OC1=O)=N\NC(N)=S (stereo not given)	-2.48%	
S=c1nc(-c2ccccc2)[nH]c2ccccc12		32.6 µM (active)
N#C/C(=C\c1cccc(O)c1)C(=O)Nc1ccc2c(c1)OCCO2	-1.01%	
Cc1noc(C)c1COc1cccc(C(=O)Nc2ccccc2N2CCOCC2)c1	8.6%	
CCC(NC(C)C)C(O)c1ccc(O)c(O)c1 (stereo not given)		0.0065 µM (active)
O=C(NC1CCCCC1)N(Cc1cc2cc3c(cc2[nH]c1=O)OCCO3)CC1CCCO1 (stereo not given)	1.16%	
CC1(C)CC(C)(c2ccc(O)cc2O)N(c2cccc(Cl)c2)C(=S)N1 (stereo not given)	0.459%	
CCNC(=S)N/N=C/c1sccc1C	0%	
Cc1ccc(NC(=S)NC(NC(=O)c2ccccc2)C(Cl)(Cl)Cl)c(C)c1 (stereo not given)	-1.16%	
CCC1(C)Nc2ccccc2C(=O)N1O (stereo not given)	-1.16%	
O=c1[nH]c(CSc2cccc[n+]2[O-])nc2ccccc12	4.96%	
C=CCn1c(CSc2nc3ccccc3s2)n[nH]c1=S		25.9 µM (active)
CC1=NN(C(N)=S)C(=O)C1N=Nc1ccc(F)cc1 (stereo not given)	0.306%	
CCN1CCN(C(=S)NC(=O)c2cccc(Br)c2)CC1	-1.16%	
COc1cc2c(cc1OC)C(C)N(C(=O)Cn1ncc3c1-c1cc(C)ccc1OC3)CC2 (stereo not given)	1.16%	
COc1cc(/C=C2\CC(C(C)(C)C)C/C(=C\c3cc(OC)c(OC)c(OC)c3)C2=O)cc(OC)c1OC (stereo not given)	-2.33%	
COc1cnc(-c2ccccn2)nc1Oc1ccccc1		29.1 µM (active)
COc1ccc2cc1Oc1ccc(cc1)C[C@H]1c3cc(c(OC)cc3CCN1C)Oc1c(O)c(OC)cc3c1[C@H](C2)N(C)CC3	-1.16%	
O=C(CSc1cccc2cccnc12)N1CCCC1	1.16%	
Cc1ccc2c(c1)[C@H]1[C@H](CO2)[C@H](c2ccccc2)[C@]2(C)C(=O)Nc3ccccc3C(=O)N12	0.459%	
COc1cccc([C@@H]2Oc3ccc(Br)cc3C(=O)[C@H]2OC(=O)NC2CCCC2)c1	-1.16%	
CCCCCOCC1CC(C/C(C)=N/NC(N)=S)C(=O)O1 (stereo not given)	-1.16%	
COc1cccc(OCC(=O)Nc2c3c(nn2-c2ccc(F)cc2)CS(=O)(=O)C3)c1	3.64%	
C=CCNc1nc(Cl)nc(NC2CCCCC2)n1		23.1 µM (active)
CC1CCC(NC(=O)c2ccc(S(C)(=O)=O)cc2)CC1 (stereo not given)		29.1 µM (active)
COC(=O)c1cc2sc(Cl)cc2n1CC(=O)Nc1ccc(OC)c(OC)c1OC	0%	
C/C(=N\NC(=S)NC(C)C)c1ccccc1	7.28%	

SMILES	activation	Potency
CC(/C=C/c1ccccc1)=N\NC(N)=S	0%	
O=C(CC(=O)Nc1cccc(F)c1)Nc1cccc(F)c1	0%	
CNc1sc(C(=O)c2ccccc2F)c(N)c1-c1nc2ccccc2s1		18.4 µM (active)
CN(C)/C=C/C(=O)c1ccc(F)cc1	0.306%	
CC(C)NC(=S)N/N=C/c1cccs1	-1.16%	
S=c1[nH]nc(-c2ccccc2)n1C1C=CCCC1 (stereo not given)	-1.01%	
COc1ccc(C(=O)C2CCCN(C/C=C/c3ccccc3OC)C2)c(OC)c1 (stereo not given)		18.4 µM (active)
NC(=S)N/N=C/c1ccc(-c2ccccc2)o1	0%	
Cc1ccc(Nc2nc(CSc3nnc(-c4ccccc4C)n3C)cs2)cc1	0.306%	
N/C(=C\C(=O)c1cc(Cl)ccc1O)C(Cl)(Cl)Cl		23.1 µM (active)
N#CC1=C(N)OC2=C(CC/C2=C\c2ccccc2)C1c1ccccc1 (stereo not given)	-1.16%	
NC(=S)N/N=C1\CC(c2ccc3c(c2)OCCCO3)Oc2ccc(F)cc21 (stereo not given)		11.6 µM (active)
Cc1cc(-c2n[nH]c(=S)n2/N=C/C(Cl)=C/c2ccccc2)n[nH]1		36.6 µM (active)
CC(c1ccccc1)n1c(-c2ccc(C(C)(C)C)cc2)n[nH]c1=S (stereo not given)	-2.33%	
CC(=O)Nc1ccc(S(=O)(=O)N2CCC(c3nnc(-c4ccc(C)cc4)o3)CC2)cc1	2.33%	
CC(C)CC(=O)NC(=S)Nc1ccc(Cl)cn1	-2.33%	
CCCOc1ccc(C(=O)Nc2nc(C)c(Cc3ccc4c(c3)OCO4)s2)cc1	-1.01%	
CN(C)CCCn1c(SCC(=O)Nc2nccs2)nnc1-c1ccncc1	1.16%	
O=C(Nc1nc(-c2ccccn2)cs1)Nc1ccc(F)cc1F	0%	
O=C(CC(c1ccco1)S(=O)(=O)c1ccccc1)c1ccccc1 (stereo not given)	-2.17%	
O=C(O)/C(=C\c1ccco1)NC(=O)c1ccccc1	-1.16%	
COc1ccc(CN=C2NN=C(c3ccccc3)CS2)cc1	-1.16%	
CCC(C)NC(=O)C1CCN(S(=O)(=O)N2CCC3(CC2)OCCO3)CC1 (stereo not given)	-1.16%	
O=C(COC(=O)c1ccc(CO)cc1)NCc1cccs1	80.4% (active)	
NC(=S)N/N=C/c1ccc(-c2ccc([N+](=O)[O-])cc2)o1	0%	
CC(C)[C@H](NC(=O)c1ccccc1Cl)C(=O)Nc1nc(-c2ccccn2)cs1	1.16%	
O=C(N/N=C/c1ccccc1OC(=O)c1ccc2c(c1)OCO2)c1ccccc1	4.96%	
